# Pf gamet viab: P. falciparum stage V gametocyte viability inhibition; inhibition, % at 10.9 µM; AID 743093; P. falciparum stage V gametocytes, ATP luminescence, 24 h; 0.065% of 150,000 active;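 active = inhibition above the mean plus 3 SD of compounds within the control limits, set per campaign, cut at about 38% in these data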;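 also: 0% = DMSO wells and 100% = medium only without gametocytes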
# Bcl-W Bim block: disrupts Bim peptide binding to human Bcl-W; bead-based flow cytometry; inhibition, % at 10 µM; 0.02% of 190,000 active; AID 952;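 also: 0% = bound tracer without compound and 100% = peptide blocker; higher means less fluorescent Bim peptide bound to Bcl-W beads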
# Bim-Bcl-B: inhibitors of Bim-Bcl-B interaction, human; Q9HD36; bead-based flow cytometry, Bim peptide-Bcl-B binding; inhibition, % at 10 µM; 0.073% of 190,000 active; AID 951;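 also: 0% = tracer peptide without compound and 100% = reference inhibitor peptide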
# Target sequence (Q9HD36 whole entry, looked up): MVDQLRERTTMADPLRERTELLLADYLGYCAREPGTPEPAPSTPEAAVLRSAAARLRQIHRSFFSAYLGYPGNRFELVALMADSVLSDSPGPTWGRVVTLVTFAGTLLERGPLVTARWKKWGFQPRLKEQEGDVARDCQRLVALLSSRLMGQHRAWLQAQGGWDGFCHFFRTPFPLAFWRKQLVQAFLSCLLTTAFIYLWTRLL
# Bfl-1 Bim block: human Bim-Bfl-1 interaction inhibition; Bead-based flow cytometry, Bim-Bfl-1 binding inhibition; Q16548; 0.12% of 190,000 active; inhibition, % at 10 µM;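 also: 0% = wells without compound plus tracer and 100% = blocker peptide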
# Bcl-2 Bim block: inhibitors of Bim-Bcl-2 interaction, human; 0.06% of 190,000 active; Bead-based flow cytometry, Bim peptide-Bcl-2 binding; inhibition, % at 10 µM; P10415; AID 950; in the data active = inhibition above about 40%;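 also: 0% = no compound wells with probe peptide and 100% = reference peptide inhibitor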
# Bim-Bcl-XL: inhibitors of Bim-Bcl-XL interaction, human; 0.04% of 190,000 active; inhibition, % at 10 µM; Bim peptide-Bcl-XL binding, bead flow cytometry, fluorescence
# Target sequence (Q07817 whole entry, looked up): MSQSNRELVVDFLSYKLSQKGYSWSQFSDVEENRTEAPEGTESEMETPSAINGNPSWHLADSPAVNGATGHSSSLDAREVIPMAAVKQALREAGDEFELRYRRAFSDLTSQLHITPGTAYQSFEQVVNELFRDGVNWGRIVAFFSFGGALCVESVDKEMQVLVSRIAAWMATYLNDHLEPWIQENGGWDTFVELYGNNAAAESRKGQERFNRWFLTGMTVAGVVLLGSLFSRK
# * = called active by the depositor; nt = not tested or not shown. A selection: hits, their analogues and other compounds. The true share with any hit is near 0.2%. Rule as the data show it, unless noted: active = inhibition above about 40%.
SMILES,Pf gamet viab,Bcl-W Bim block,Bim-Bcl-B,Bfl-1 Bim block,Bcl-2 Bim block,Bim-Bcl-XL
COc1ccccc1N1CCN(S(=O)(=O)c2ccc3c4c(cccc24)C(=O)N3C)CC1,nt,-5,-11,-14,-12,-9
C/C(=N\NC(=O)Cc1cccn1C)c1ccc2ccccc2c1,-7,19,46*,15,50*,29
Cc1ccc(C)n1-c1ccc(N2CCOCC2)cc1,-70,3,40*,6,7,2
N#Cc1c(N)n(-c2ccc(O)cc2)c2nc3ccccc3nc12,38*,4,10,7,4,2
CCn1c(-c2nn(-c3ccc(C)cc3)ccc2=O)n[nH]c1=S,11,-1,-5,-4,0,-3
CC1C=CCC2C(=O)N(c3ccccc3OC(=O)c3cccs3)C(=O)C12 (stereo not given),nt,-1,-3,-9,-6,-3
CC(C)c1ccc(C2CC(c3ccc(Br)cc3)=NN2C(N)=S)cc1 (stereo not given),4,-3,66*,-2,-1,-3
CCC(/C=C1\Sc2ccc(OC)cc2N1CCO)=C\c1sc2ccc(OC)cc2[n+]1CCO,5,40*,14,62*,60*,51*
Cc1cccc(N=Cc2cc3c(cc2[N+](=O)[O-])OCO3)c1,nt,0,-1,2,0,0
CCCNC(=S)N1CCC(C(=O)c2ccc(F)cc2)CC1,1,nt,nt,nt,nt,nt
CCCCc1ccc(NC(=S)NCc2ccc(OC)cc2)cc1,-8,-1,51*,17,44*,-1
Cc1ccc(S(=O)(=O)N2CCCCC2)cc1NC(=O)COC(=O)c1ccccc1F,8,8,74*,48*,78*,11
CCOCCCNC(=O)c1ccc(OC2CCN(C(C)=O)CC2)c(OC)c1,-6,nt,nt,nt,nt,nt
Clc1cccc(Cl)c1CNc1ccc(N2CCCC2)cc1,-22,25,2,59*,21,4
O=C(O)C1CCC(NSc2ccccc2[N+](=O)[O-])CC1 (stereo not given),11,nt,nt,nt,nt,nt
O=C(C[C@@H]1C/C=C\C[C@H](Cc2ccc(F)cc2)C(=O)OCCNC1=O)NCCO,-29,nt,nt,nt,nt,nt
Nc1c(C(=O)NCC2CCCO2)sc2nc3c(c(-c4ccco4)c12)CC/C3=C\c1ccco1 (stereo not given),0,33,52*,38,65*,37
Cc1ccc(C2=N/C(=C\c3coc4ccccc4c3=O)C(=O)O2)cc1,-33,nt,nt,nt,nt,nt
NS(=O)(=O)c1ccc(N2CCCC2=O)c([N+](=O)[O-])c1,38*,-2,-5,-8,-3,-2
N#Cc1ccc(OCC(=O)N[C@@H](Cc2ccccc2)c2nc3ccccc3[nH]2)cc1,17,nt,nt,nt,nt,nt
Cc1ccc(-c2nc3c(c(=O)[nH]c(=O)n3Cc3ccccc3)n2C)o1,-2,9,-4,40*,8,2
Cc1ccc(C(=O)N(CCCN(C)C)c2nc3ccc(Cl)cc3s2)cc1C,24,4,79*,57*,82*,8
CN(CCCOc1ccccc1Br)Cc1ccccc1,-10,98*,108*,99*,91*,102*
CCOc1cc(NC(=S)NC)c(OCC)cc1NC(=O)c1ccc(OC)cc1,-3,49*,41*,45*,53*,27
O=C(O)c1ccc(NC2=C(Cl)C(=O)c3ccccc3C2=O)cc1,-18,nt,nt,nt,nt,nt
SMILES,Pf gamet viab,Bcl-W Bim block,Bim-Bcl-B,Bfl-1 Bim block,Bcl-2 Bim block,Bim-Bcl-XL
O=C(O)c1cc2c(ccc3ccccc32)oc1=O,0,4,-5,-7,-6,-7
COc1ccc2c3c(cccc13)N(C)N=C2C,12,70*,26,73*,40*,27
COc1ccccc1NC(=O)c1ccccc1NC(=O)c1cc(Cl)ccc1NC(=O)c1ccco1,39*,-2,-2,-2,-1,-2
Cc1cccc(NC(=O)C(Cc2ccccc2)n2cccc2)c1 (stereo not given),-4,nt,nt,nt,nt,nt
Cc1nnc(NCc2n[nH]c(=O)c3ccccc23)c2ccccc12,nt,4,57*,5,0,0
CCOc1ccc(OCCOCCOc2ccccc2Cl)cc1,-3,18,14,26,18,29
CCOC(=O)CNc1nc(Cl)nc(Nc2ccc(Cl)cc2)n1,26,nt,nt,nt,nt,nt
N/C(Cc1ccc(Cl)c(Cl)c1)=N\OC(=O)c1cccs1,-12,15,41*,14,29,8
Cc1ccc(NC(=O)c2[nH]cnc2C(=O)NN)cc1,40*,-2,-2,0,-2,0
COC(=O)Cc1cc(=O)[nH]c(Nc2nc3ccccc3o2)n1,nt,13,-2,64*,-5,4
CC(C)CN1C(=O)/C(=C/c2ccco2)NC1=S,13,6,-23,47*,11,3
CCN(CC)S(=O)(=O)c1cc(C(=O)Nc2cc(C)on2)c(Cl)cc1Cl,-16,nt,nt,nt,nt,nt
O=C(c1ccccc1Cl)c1c(O)c2ccccc2oc1=O,11,nt,nt,nt,nt,nt
COc1ccc2ccn(S(=O)(=O)c3ccccc3)c2c1,-27,nt,nt,nt,nt,nt
CC1=NN(Cc2c(C)nn(Cc3ccccc3)c2C)C(C)(C)C1,5,-5,5,2,0,-4
CNc1nc2ccccc2n1/N=C/c1cccc(OC)c1OC,nt,29,nt,nt,92*,38
Cc1ccc(-n2ccc(=O)c(-c3ccnc(SCc4cccc(Cl)c4)n3)n2)cc1,nt,15,74*,56*,79*,12
Cc1sc(NC(=O)Cn2cnnn2)nc1-c1ccc(Cl)cc1,17,7,67*,53*,84*,20
CCN1/C(=C/c2ccc3cc(C)ccc3[n+]2CC)Sc2ccccc21,5,5,-22,14,15,13
O=C(Nn1c(C2CCCCC2)nc2ccccc2c1=O)c1ccc([N+](=O)[O-])cc1,42*,0,0,-11,-1,1
N/C(=N\OC(=O)c1cccs1)C1(c2ccc(Cl)cc2Cl)CC1,2,nt,nt,nt,nt,nt
COc1ccc(OC(=O)c2ccncc2)cc1,nt,-2,-7,-12,0,1
COc1ccc(CCNc2nc(=S)[nH]c3cc(OC)c(OC)cc23)cc1OC,nt,28,10,14,14,48*
CCCCc1nnc2c(N(C)S(=O)(=O)c3ccccc3)nc3ccccc3n12,1,nt,nt,nt,nt,nt
Cc1ccc(S(=O)(=O)NC(C)CCc2ccccc2)cc1C(N)=O (stereo not given),-9,nt,nt,nt,nt,nt
SMILES,Pf gamet viab,Bcl-W Bim block,Bim-Bcl-B,Bfl-1 Bim block,Bcl-2 Bim block,Bim-Bcl-XL
Cc1ccc(C)n1-c1sc2c(c1C#N)CCC(C)C2 (stereo not given),38*,1,-9,-16,-9,-7
COc1cccc(/C=N/n2c(CO)nc3ccccc32)c1OC,6,1,-9,-11,-11,0
COc1ccc(C(=S)N2CCNCC2)cc1,nt,1,-6,-9,-9,7
CC(=O)Oc1c(Br)cc(N(C(C)=O)S(=O)(=O)c2ccccc2)c2ccccc12,-3,nt,nt,nt,nt,nt
COc1ccc(N2C(=O)CSC23C(=O)N2CCCc4cccc3c42)cc1 (stereo not given),42*,1,-2,-7,-5,-2
COc1cc2[nH]c(=S)nc(Nc3ccc(NC(C)=O)cc3)c2cc1OC,-5,33,31,29,21,50*
CCc1cccc(CC)c1NC(=S)N1CCn2cccc2C1c1cccnc1 (stereo not given),nt,20,49*,25,21,27
